Among all 390,000 compounds or so, about 17,000 (4.4%) were called active. Entries that show only a call come without a potency. Another 8% or so got no clear call; they are omitted. The sample as a whole holds a higher share of actives than the screen did. Unmarked numbers belong to inactive results. Calls come from the whole dose curve; as a rule, active = well fitted inhibition curve with a large enough effect; inconclusive = small, poorly fitted or top-dose-only effect; inactive = no such curve, though single readings can be large or run the other way.

For 50 compounds, Potency and activity change, negative = inhibition results are on record in PubChem BioAssay AID504339 (National Center for Advancing Translational Sciences (NCATS), 2011).
Potency is the fitted concentration of half-maximal effect.

Chain of Lysine-specific demethylase 4A (Homo sapiens) (O75164 whole entry, looked up, the tested form may be a part): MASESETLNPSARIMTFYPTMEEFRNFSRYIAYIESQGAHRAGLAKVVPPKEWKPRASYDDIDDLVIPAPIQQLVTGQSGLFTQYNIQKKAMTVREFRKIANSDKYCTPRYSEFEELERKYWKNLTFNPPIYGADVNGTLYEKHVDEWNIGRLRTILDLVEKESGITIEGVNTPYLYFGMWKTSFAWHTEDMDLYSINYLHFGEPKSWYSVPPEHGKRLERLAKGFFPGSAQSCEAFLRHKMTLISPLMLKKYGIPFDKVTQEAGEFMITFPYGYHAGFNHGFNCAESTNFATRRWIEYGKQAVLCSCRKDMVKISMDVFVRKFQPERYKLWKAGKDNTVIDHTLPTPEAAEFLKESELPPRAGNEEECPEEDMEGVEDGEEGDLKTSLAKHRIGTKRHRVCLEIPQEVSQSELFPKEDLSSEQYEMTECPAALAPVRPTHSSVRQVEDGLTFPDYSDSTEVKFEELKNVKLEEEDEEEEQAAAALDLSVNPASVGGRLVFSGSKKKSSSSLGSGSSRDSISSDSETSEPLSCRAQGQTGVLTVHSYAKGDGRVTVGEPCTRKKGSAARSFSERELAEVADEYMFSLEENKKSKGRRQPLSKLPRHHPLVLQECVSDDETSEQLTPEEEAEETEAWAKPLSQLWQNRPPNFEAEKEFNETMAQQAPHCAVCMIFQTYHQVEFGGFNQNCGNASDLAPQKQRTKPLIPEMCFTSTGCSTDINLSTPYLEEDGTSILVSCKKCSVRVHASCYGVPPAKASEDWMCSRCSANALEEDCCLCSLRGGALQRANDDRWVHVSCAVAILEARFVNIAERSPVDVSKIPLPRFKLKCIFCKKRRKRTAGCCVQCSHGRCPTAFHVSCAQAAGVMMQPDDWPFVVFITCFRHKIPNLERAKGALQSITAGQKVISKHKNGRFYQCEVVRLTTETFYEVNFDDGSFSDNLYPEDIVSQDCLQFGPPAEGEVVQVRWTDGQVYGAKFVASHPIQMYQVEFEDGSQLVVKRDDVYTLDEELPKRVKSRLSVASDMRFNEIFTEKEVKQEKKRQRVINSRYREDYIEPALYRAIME

The target in this assay is Lysine-specific demethylase 4A (Homo sapiens) (UniProt O75164). Nature of the assay: qHTS Assay for Inhibitors of JMJD2A-Tudor Domain. Note: nearly all actives have a fitted effect of over 50% in size. As to conditions: AlphaScreen JMJD2A-Tudor / H3K4me3 peptide binding; series mostly up to 114 µM. The source says:
JMJD2A is a jumonji-domain-containing lysine demethylase that uses Fe(II) together with 2-OG to effect oxidative demethylation of histones. Methylation is one of many […] modification that affect epigenetic transcription. […] It is proposed that the functions of JmjD2A binding to the histones, is to maintain marks after they are installed and to spread the modifications by […], establishing a self-propagating cycle for rapid methylation over a large area of chromatin. […] Thus, small molecule targeting of the JMJD2A-tudor domain interaction with its target methylhistone mark is expected to enable sophisticated experiments probing the fine regulatory pathways leading to selective demethylation of a given methyllysine locus based on the methylation state of adjacent histone marks. A quantitative high throughput AlphaScreen has been developed to identify small molecule inhibitors based on a protocol published by NCGC and SGC [4].
Although AlphaScreen has significant advantages with its utility in a variety of epigenetic target assays, the primary screening data provided in this deposition should be used with caution due to the prevalence of screening artifacts. The top compound concentration tested was high (>100uM) in this assay, which increases number of actives and potential artifacts. An AlphaScreen counterscreen is highly recommended to be run against any putative actives to eliminate non-specific artifacts. Alternatively, one can use other AlphaScreen assays in PubChem to filter out promiscuous hits.
[1] Lee, J. et al. Distinct binding modes specify the recognition of methylated histone H3K4 and H4K20 by JMJD2A-tudor. Nat Struct Mol Biol. 15(1); 109-11. 2008. PMID: 18084306
[2] Yasgar, et al. Compound Management for Quantitative High-Throughput Screening. JALA. 2008 Apr;13(2):79-89. PMID: 18496600
[3] Inglese, et al. Quantitative high-throughput screening: a titration-based approach that efficiently identifies biological activities in large chemical libraries. Proc Natl Acad Sci. 1;103(31):11473-8. 2006. PMID: 16864780
[4] Quinn et al. A homogeneous method for investigation of methyl-dependent protein-protein interactions in epigenetics. Nucleic Acids Res., 38(2):e11. 2010. PMID: […]
[5] Baell,Holloway. New substructure filters for removal of pan assay interference compounds (PAINS) from screening libraries and for their exclusion in bioassays. J Med Chem. 53(7):2719-40. 2010. PMID: 20131845
NIH Molecular Libraries Probe Production Network [MLPCN]
NIH Chemical Genomics Center [NCGC]
Structural Genomics Consortium (SGC)
To each well of a 1,536w plate, 2ul of JMJD2A-Tudor (final 100nM) and 1ul biotinylated histone peptide methylated at Lys4 [b-H3(1-18)K4me3] (final 50nM) were added in 1x PBS buffer, pH 7.4, containing 0.01% Tween-20, using a nanoliter dispenser. Formation of a protein-peptide complex proceeded at room temperature for 30 min. A Kalypsys pin-tool transferred 23nl of library compound solution in DMSO to each well. Following a 30 min incubation of the protein-peptide complex with compounds at room temperature, a mixture of 40 µg/mL each streptavidin-coated donor and nickel chelate acceptor AlphaScreen beads (final 10 µg/mL) was added in a 1ul dispense for a final volume of 4ul, followed by a brief centrifugation (1000 rpm, 1 min). Plates were incubated protected from the light for 20 min at room temperature. Microplates were then read on an EnVision multilabel plate reader using the 1,536 plate HTS AlphaScreen aperture (excitation time 80 ms, measurement time 240 ms).
In general terms: Quantitative high-throughput screening tests each substance at several concentrations.
In the case of `Cc1cccc(NC(=O)N2CCC(CN3CCc4ccccc4C3)CC2)c1C`, the Potency result is “inactive”.

`COc1cc(C#Cc2ccc3cc(CCCO)oc(=O)c3c2)cc(OC)c1`: the Potency result is “inactive”.

As for `FC(F)(F)c1cc(Nc2nc3ccccc3c3nncn23)ccc1Cl`, the Potency result was “inactive”.

For the compound `O=C1CC[C@@H]2CC3(C[C@@H]4CCN1[C@H]24)Nc1cc([N+](=O)[O-])ccc1NC3=NC1CCCCC1` (stereo not given in full), the Potency result was “inactive”.

Regarding `O=C(Cn1ncc2c3ccccc3n(Cc3ccccc3)c2c1=O)NC1CCCCCC1`, the Potency entry is “inactive”.

As to `CCOC(=O)c1cccc(NC(=O)c2cc(S(=O)(=O)N3CCCC(C)C3)cn2C)c1` (stereo not given), the Potency entry was “inactive”.

With `Cc1ccccc1OCC(=O)N(Cc1cccc(F)c1)C1CCS(=O)(=O)C1` (stereo not given), the Potency result is “inactive”.

As to `COc1ccccc1N1CCN(Cc2ccc(OC)c3ccccc23)CC1`, the Potency is 3.16 µM (active).

For `CCN(CC)S(=O)(=O)c1ccc2c(c1)N(CC(=O)NCC(C)c1ccccc1)C(=O)CO2` (stereo not given), the Potency result is “inactive”.

Regarding `COC(=O)C1=C(c2ccccc2)c2ccccc2S(=O)(=O)N1CC(=O)Nc1ccccc1C(F)(F)F`, the Potency entry is “inactive”.

In the case of `CCOC(=O)CC1C(=O)NCCN1c1nc2c(C)cccn2c(=O)c1/C=C1\SC(=S)N(C(C)CC)C1=O` (stereo not given), the Potency entry is “inactive”.

Consider `COc1cc(NS(=O)(=O)c2cccs2)cc(OC)c1`, for which the Potency result is “inactive”.

On to `CCCCCn1c(CCNC(=O)c2ccc(F)cc2)nc2ccccc21`, for which the Potency result is “inactive”.

Consider `COc1cc(Cl)c(S(=O)(=O)N2CCN(Cc3ccc4c(c3)OCO4)CC2)cc1Cl`, for which the Potency entry is “inactive”.

For the compound `Cc1cc(NS(=O)(=O)c2ccc3oc(=O)c4ncn(C)c4c3c2)ccc1Br`, the Potency entry is “inactive”.

Take `CCC(c1nnnn1C1CCCC1)N1CCN(C(=O)c2ccco2)CC1` (stereo not given): the Potency result was “inactive”.

Consider `Cc1cccc(NC(=O)c2ccc(F)c(S(=O)(=O)N(C)C3CCCCC3)c2)c1`, for which the Potency result is “inactive”.

On to `CN1C(=O)c2[nH]nc(-c3ccc(F)cc3)c2C1c1ccccn1` (stereo not given), for which the Potency result is “inactive”.

Consider `COc1ccc(NC(=O)CSc2nc(N)c(-c3ccccc3)c(=O)[nH]2)cc1`, for which the Potency result is “inactive”.

Turning to `COc1ccc(N2CCN(Cc3nnc(-c4ccccc4)o3)CC2)cc1`, the Potency entry is “inactive”.

Regarding `CCn1c(SCC(=O)Nc2ccc3c(c2)OCCO3)nnc1-c1ccncc1`, the Potency result was “inactive”.

In the case of `COc1ccc(N2C(=O)C(CC(=O)Nc3ccccc3)N(Cc3ccc(OC)c(OC)c3)C2=O)cc1` (stereo not given), the Potency entry was “inactive”.

With `Cc1cc(Nc2ccc(N3CCOCC3)cc2)c2cccc(C)c2n1`, the Potency result is “inactive”.

For `O=S(=O)(NCCc1ccccc1)c1ccccc1`, the Potency result is “inactive”.

For the compound `CCCOc1ccc(C2C(C(=O)c3ccc(C)o3)=C(O)C(=O)N2CCCn2ccnc2)cc1` (stereo not given), the activity change, negative = inhibition is -17.6% [at 11.4 µM].

On to `COc1cccc(C(=O)OCc2cc(=O)oc3c(C)c(C)ccc23)c1OC`, for which the Potency is 79.4 µM (active).

As to `CNc1nc(=O)n(C2CCCO2)cc1C` (stereo not given), the Potency result was “inactive”.

For the compound `Cc1cccc(N2CCN(C(=O)c3ccccc3NC(=O)C3CCCCC3C(=O)O)CC2)c1` (stereo not given), the Potency result is “inactive”.

For the compound `CC(=O)c1cccc(NC(=O)CSc2nc3c(c(=O)[nH]2)CCC3)c1`, the Potency entry is “inactive”.

`O=C(CSc1n[nH]c(-c2ccccc2)n1)N1CCCCC1`: the Potency entry is “inactive”.

Consider `O=C(Nc1nc(-c2ccncc2)cs1)C1COc2ccccc2O1` (stereo not given), for which the Potency was 50.1 µM (active).

Take `CCOc1ccc(-c2nonc2NC(=O)c2oc3ccc(CC)cc3c2C)cc1`: the Potency result was “inactive”.

As for `CN(Cc1cncn1C)c1ncnc2ccc(-c3ccc4c(c3)OCO4)cc12`, the Potency entry was “inactive”.

`COc1ccc(OC)c(NC(=O)CSc2nc3ccccc3nc2N2CCCCC2)c1`: the Potency result is “inactive”.

Take `Cc1nc([N+](=O)[O-])cn1CC(=O)Nc1ccc2c(c1)OCO2`: the Potency entry was “inactive”.

Take `CC(C)c1ccc(NC(=O)c2cc(S(=O)(=O)N3CCc4ccccc4C3)ccc2F)cc1`: the Potency result was “inactive”.

Consider `COc1ccc(C/C(N)=N/OC(=O)c2ccco2)cc1OC`, for which the Potency is 44.7 µM (active).

Take `O=C(N/N=C/c1ccccn1)c1cccnc1`: the Potency is 79.4 µM (active).

Turning to `COc1ccccc1NC(=O)c1ccc2nc(N3C(=O)CCC3=O)sc2c1`, the Potency entry was “inactive”.

`Cc1ccc(-n2c(C)cc(/C=C(\C#N)C(=O)NCC3CCCO3)c2C)cc1` (stereo not given): the Potency was 50.1 µM (active).

With `O=C(CN1c2ccccc2S(=O)(=O)c2ccccc21)Nc1cccc(C(F)(F)F)c1`, the Potency result was “inactive”.

With `CSc1ccccc1-c1nnc(NC(=O)c2ccc3c(c2)OCCO3)o1`, the Potency entry was “inactive”.

On to `Cc1ccccc1CSc1nnc(-c2ccccn2)n1N`, for which the Potency is 31.6 µM (active).

For `CCOc1cc(CN2CCN(C(=O)CC(C)C)CC2)ccc1OC`, the Potency was 3.16 µM (active).

`COc1ccc(CNc2nc(NCc3ccc(OC)cc3)c3ncn(C4CCCC4)c3n2)cc1`: the Potency result was “inactive”.

For the compound `OC(COc1ccc(CN2CCSCC2)cc1)CN1CCCCC1` (stereo not given), the Potency entry is “inactive”.

Turning to `Cc1cccc(N2CCN(C3=C(c4ccccc4)C(=O)c4ccccc43)CC2)c1C`, the Potency was 5.62 µM (active).

Turning to `C=CCn1c(COc2ccccc2C)nnc1SCC(=O)O`, the Potency result was “inactive”.

Consider `CC1CCC(N2CC(=O)N(CCC3=CCCCC3)C(c3ccc(F)cc3)C2=O)CC1` (stereo not given), for which the Potency result was “inactive”.

`CCCCNC(=O)C1CCC(CNS(=O)(=O)c2ccc(NC(C)=O)cc2)CC1` (stereo not given): the Potency entry was “inactive”.
